Bioassay records (PubChem)
Hits are enriched below; roughly 2.4% of the tested compounds scored in any of these assays.
D2 PAM-1: D2 dopamine receptor (human) potentiation; P14416; HEK293 T-REx D2, calcium flux, EC20 dopamine potentiation; potentiation, % at 10 µM; hit rate 0.34% among 340,000;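 active means potentiation over 3 SD above the plate norm, cut at about 30% in these data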
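Using a no-wash calcium dye in inducible, force-coupled HEK293 Trex cells expressing D2, we tracked fluorescence each second for 180 s after compound, then for 180 s after EC20 dopamine to detect augmented signalling.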
D2 PAM-2: positive allosteric modulators of human D2 dopamine receptor; P14416; DiscoveRx D2 beta-arrestin cells, luminescence, 90 min; 100% = 57 uM dopamine signal; potentiation, % (concentration not given with the values); hit rate 0.23% among 360,000; in the data active means potentiation above about 50%; inconclusive means mostly about 30% to 49%
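PathHunter D2 cells, attached overnight at 37 deg C, received compound in DMSO plus dopamine at EC20 (50 nM final) for 90 min at 37 deg C. Beta-arrestin recruitment was read as luminescence after 1 h with detection reagent at ambient temperature.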
D2 ag-1: agonists of human D2 dopamine receptor (beta-arrestin). P14416. DiscoveRx PathHunter D2 beta-arrestin, luminescence, 90 min; 100% = 57 uM dopamine signal. hit rate 0.084% among 360,000. AID 624465. activation, % (test concentration not listed); in the data active means activation above about 40%; inconclusive means between about 15% and that limit
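DiscoveRx PathHunter D2 beta-arrestin cells (2,100/well) attached overnight, then compound-stimulated 90 min at 37 C in HBSS/10 mM HEPES/0.1% Tween-20 buffer; beta-galactosidase complementation read by luminescence after 1 h at ambient temperature. Dopamine 57 uM final (EC100) as control.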
D2 ag-2: activates the human D2 dopamine receptor; P14416; HEK293 T-REx D2 cells, calcium flux agonist mode; activation, % at 2 µM; hit rate 0.53% among 340,000; AID 485358;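 active means activation over 3 SD above normal in the single-dose calcium agonist read, cut at about 30% in these data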
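Tetracycline-induced HEK293 Trex cells with D2 receptor force-coupled to calcium signaling, plated overnight at 30 C and loaded with no-wash calcium dye. Calcium flux read kinetically for 180 s after compound addition; responses flag agonists.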
D2 antag: antagonizes the human D2 dopamine receptor; hit rate 2% among 340,000; AID 485344; HEK293 TREx D2 cells, calcium flux, dopamine EC80; inhibition, % at 10 µM; P14416; in the data active means inhibition above about 30%; inactive means below that, where a call was filed
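Calcium mobilization kinetics were recorded at 1 s intervals in tetracycline-induced HEK293 T-REx D2 cells, first for 180 s after compound addition and then 180 s after EC80 dopamine.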
D3 ag: activates human D3 dopamine receptor beta-arrestin recruitment; Potency, µM (series often up to 76.9 µM), hits mostly activators; DiscoveRx D3 beta-arrestin cells, luminescence, 90 min; hit rate 4% among 2,300; shares compounds with D2 ag-2; further: nearly all actives have a fitted effect of over 70% in size
Target sequence (P35462 whole entry, looked up): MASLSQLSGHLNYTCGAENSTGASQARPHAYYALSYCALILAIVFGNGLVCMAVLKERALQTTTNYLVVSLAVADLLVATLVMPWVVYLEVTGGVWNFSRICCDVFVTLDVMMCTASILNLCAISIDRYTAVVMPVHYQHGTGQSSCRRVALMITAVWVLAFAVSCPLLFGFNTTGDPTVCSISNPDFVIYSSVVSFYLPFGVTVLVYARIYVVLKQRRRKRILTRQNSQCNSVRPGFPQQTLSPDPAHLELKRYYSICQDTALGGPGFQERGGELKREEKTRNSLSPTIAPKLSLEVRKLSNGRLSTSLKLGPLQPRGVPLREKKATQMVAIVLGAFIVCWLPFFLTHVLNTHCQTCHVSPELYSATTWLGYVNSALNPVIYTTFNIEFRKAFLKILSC
D2 ag-3: activates human D2 dopamine receptor in D3 counterscreen; hit rate 5.9% among 2,300; shares compounds with D2 ag-2; Potency, µM (titrated, usually from 76.9 µM), most hits filed as activators; DiscoveRx PathHunter D2 beta-arrestin, luminescence, 90 min; response scale: percent relative to full dopamine signal; further: nearly all actives have a fitted effect of over 70% in size
Numbers stand for hits; n = inactive; u = inconclusive; x = no result shown. Unless noted, the call rests on the fitted dose curve; in most records, active means well fitted activation curve with a large enough effect; inconclusive means small, poorly fitted or top-dose-only effect; inactive means flat fitted curve, though single readings scatter.

SMILES	D2 PAM-1	D2 PAM-2	D2 ag-1	D2 ag-2	D2 antag	D3 ag	D2 ag-3
CC(NC(=O)C(=O)N1CCOCC1)C(c1cccs1)N1CCN(c2ccccc2)CC1 (stereo not drawn)	n	n	n	44.3	n	n	n
COc1ccc2c(c1)c1c(c(=O)n(-c3ccc(OC)c(OC)c3)c(=O)n1Cc1ccccc1C)n2C	n	x	x	n	x	x	x
CCc1ccccc1NC(=O)c1cnc2scc(C)n2c1=O	x	n	n	x	x	x	x
CCOc1ccc(CC(=O)Nc2c(C(=O)Nc3ccc(OC)cc3OC)oc3ccccc23)cc1	n	x	x	n	x	x	x
O=C(CSc1ccc2nnc(-c3ccncc3)n2n1)NCC1CCCO1 (stereo not drawn)	n	n	n	n	n	n	n
COc1cccc(C2=CC(=O)C[C@H](c3ccc(F)cc3)C2)c1	n	n	n	n	n	n	n
O=C(CCN1CCN(c2ccccc2)CC1)N/N=C/c1ccc(O)c(O)c1O	n	n	n	83.0	78.1	u	31.6µM
CCc1ccc(CNC(=O)CN2C(=O)CCn3nc(-c4cn(C)c5ccccc45)cc32)cc1	n	x	x	n	x	x	x
CC(C)CCOP(=O)(c1ccc(N(C)C)cc1)C(O)c1ccccc1F (stereo not drawn)	n	n	n	x	x	x	x
CCN1CCc2c(sc(NC(=O)Cc3ccccc3)c2C(N)=O)C1	n	n	n	n	n	x	x
CCn1nc(C)c2c(-c3ccccc3)cc(=O)n(C(C)C(=O)NCc3ccccc3OC)c21 (stereo not drawn)	x	x	x	n	x	x	x
CC(=O)c1cccc(NC(=S)N2CCC(Cc3ccccc3)CC2)c1	n	n	n	n	n	x	x
Cc1c(Cl)cccc1N1C(N)=C(C#N)C(c2cc(CN3CCOCC3)cs2)C2=C1CCCC2=O (stereo not drawn)	n	x	x	n	x	x	x
COc1ccccc1N1CCN(C(=O)Cn2c(=O)n3nc(-c4cccc(C)c4)nc3c3ccccc32)CC1	n	x	x	n	x	x	x
COc1ccc(/C=N/NC(=O)CCN2CCN(c3ccccc3)CC2)c(OC)c1OC	n	n	u	79.6	84.0	n	u
CCOC(=O)c1c(NC(=O)COC(=O)c2nc(Cl)ccc2Cl)sc(C(=O)N(C)C)c1C	n	n	n	n	n	x	x
COc1ccc(-c2nn(CC(=O)Nc3ccc(Cl)c(Cl)c3)c(=O)c3ccccc23)cc1	n	n	n	54	n	n	n
O=C(NCCN1CCN(c2cccc(Cl)c2)CC1)C1CCCN(S(=O)(=O)c2cnc[nH]2)C1 (stereo not drawn)	n	n	n	81.3	81.0	u	u
COc1ccccc1NC(=O)N1CCN(C)CC1	n	n	n	n	n	x	x
CC(C)(C)c1ccccc1OCC(O)CN1CCN(c2ccccn2)CC1 (stereo not drawn)	n	n	n	n	62	u	n
COc1cc(OC)cc(C(=O)N[C@H](C(=O)Nc2ccccc2N2CCOCC2)C(C)C)c1	n	n	n	45.0	n	n	n
O=C(c1[nH]nc2c1CCc1ccccc1-2)N1CCN(Cc2ccc3c(c2)OCO3)CC1	n	n	u	n	70.5	n	u
COc1cc(CN2CCN(c3ccccc3F)CC2)c([N+](=O)[O-])cc1OC	n	n	n	36.5	n	u	n
Cc1ccc(C)c(NC(=O)CSc2nncn3c2cc2sccc23)c1	n	x	x	n	x	x	x
CCC(C)NC(=O)C1CCN(CCCc2ccccc2)CC1 (stereo not drawn)	n	n	n	51	n	n	n
SMILES	D2 PAM-1	D2 PAM-2	D2 ag-1	D2 ag-2	D2 antag	D3 ag	D2 ag-3
CCOC(=O)CC(NC(=O)CCc1c(C)nc2c(c1C)c(=O)n(C)c(=O)n2C)c1ccc(OCC)c(OC)c1 (stereo not drawn)	n	x	x	n	x	x	x
O=C(NC1CCN(C(=O)NCc2ccccc2)CC1)c1cccc(F)c1	x	n	n	n	n	x	x
CCC(=O)c1ccc(OCC(O)CN2CCN(c3ccccn3)CC2)cc1 (stereo not drawn)	n	n	60.4	79.7	73.6	0.891µM	2µM
COc1ccc(CCNC(=O)CSc2cn(Cc3cccc(C)c3)c3ccccc23)cc1OC	n	n	n	57.9	n	n	n
CN(CCOc1ccc(Cl)cc1)Cc1cccc(S(=O)(=O)N(C)C)c1	n	n	n	70	48	7.1µM	u
CCCN(CCC)S(=O)(=O)c1ccc(C(=O)OCCN2C(=O)c3cccc4c(N5CCOCC5)ccc(c34)C2=O)cc1	n	n	n	62.0	n	n	n
O=Cc1c(N2CCCCCC2)nc2ccccn2c1=O	n	n	n	56.2	n	n	n
CC1CCC(NC(=O)CCS(=O)(=O)c2ccc3c(c2)NC(=O)CS3)CC1 (stereo not drawn)	n	n	n	n	n	x	x
O=C(COc1ccccc1)NCCS(=O)(=O)N1CCN(c2ccccc2)CC1	n	n	u	n	77	n	u
O=C(CCN1CCN(c2ccccc2)CC1)Nc1ccc(Cl)cc1	n	n	n	n	n	x	x
Cn1c(CCN2CCN(c3ccccn3)CC2)nc2cc(NS(=O)(=O)c3ccc(Cl)cc3)ccc21	n	n	n	n	74	n	u
O=C(O)C1CC(=O)n2c(nc3ccccc32)S1 (stereo not drawn)	n	n	n	n	n	x	x
CCc1ccc(CNC(=O)CCn2c(=O)c3cccn3c3ccc(F)cc32)cc1	n	x	x	n	x	x	x
Cc1cccc(NC(=O)COc2ccccc2C(=O)NC(C)c2ccccc2)c1 (stereo not drawn)	n	n	n	49	n	u	n
CCOCCn1c(CN2CCN(c3ccc(F)cc3)CC2)nc2c1c(=O)n(C)c(=O)n2C	n	n	n	n	n	x	x
COCCCNC(=S)NC1CC2CCC(C1)N2Cc1ccccc1 (stereo not drawn)	n	n	n	n	n	x	x
CCCCN(CC)CCCNC(=O)CC1Nc2ccccc2NC1=O (stereo not drawn)	n	n	n	75	40	n	n
Cc1nc2sc(C(c3ccccc3)N3CCN(C(=O)c4ccco4)CC3)c(O)n2n1 (stereo not drawn)	n	n	n	62.4	n	n	n
COc1cc(Cl)c(NC(=O)CCc2nc3cccnc3n2-c2ccccc2)c(OC)c1	n	x	x	n	x	x	x
CCCN(CCC)CCCNC(=O)CC1Nc2ccccc2NC1=O (stereo not drawn)	n	n	n	51	n	n	n
O=C(NCc1cccc(F)c1)c1ccc(NC(=O)c2nsc3ccccc23)cc1	n	x	x	n	x	x	x
COc1cc(NC(=O)C(CC(C)C)N2Cc3ccccc3C2=O)cc(OC)c1 (stereo not drawn)	n	x	x	n	x	x	x
COC(=O)C1=C(C)NC(=O)NC1c1cn(-c2ccccc2)nc1-c1ccc(OC)c(Br)c1 (stereo not drawn)	n	x	x	n	x	x	x
